In PubChem BioAssay (NCATS):
Records with an inconclusive call do not appear. Where a call stands in place of a potency, no number is given. The source made the active and inactive calls. Calls come from the whole dose curve; as a rule, active = well fitted curve in the direction sought with a large enough effect; inconclusive = small, poorly fitted or top-dose-only effect, or another doubt; inactive = no such curve, though single readings can be large; an effect the other way counts as inactive or inconclusive.

Assays:
[1] = P-glycoprotein substrates identified in KB-8-5-11 adenocarcinoma cell line, qHTS therapeutic library screen (AID 1346987); note: series mostly up to about 44 µM; nearly all actives have a fitted effect of over 65% in size
In short: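 Compounds are pinned in dose-response onto KB-8-5-11 cells (500 cells/well, colchicine-free medium) and left 72 h at 37 degree C. CellTiter-Glo luminescence then yields AC50 values.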

[2] = NS1 protein of Zika virus - qHTS assay to identify small molecule inhibitors in human HEK 293 cells (AID 1347053); note: series mostly up to about 46 µM; nearly all actives have a fitted effect of over 55% in size
In short: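 Readout was TR-FRET using paired anti-NS1 antibodies after 24 h infection of HEK 293 cells with ZIKV MR766 (MOI = 0.5). Compound preceded virus by 1 h; reduced signal reflects lower NS1 expression.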

Row | Structure (SMILES) | Potency [1] | outcome [2]
1 | Oc1ccc(Cl)cc1 | inactive | inactive
2 | C[C@H]1[C@@H]2Cc3ccc(O)cc3[C@@]1(C)CCN2C | inactive | inactive
3 | CCCCCCC(=O)CCCCCC/C=C/C[C@@H](O)[C@H](O)[C@@](N)(CO)C(=O)O | inactive | inactive
